From PubChem
Nrf2 activator – Nrf2 pathway activation | AREc32 ARE-luciferase reporter (MCF7-derived line), luminescence, 24 h | 410,000 compounds, 0.31% hits | AID 624171 | Potency, µM (titrated, usually from 46.1 µM), usual class: activators; note: nearly all actives have a fitted effect of over 65% in size
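Luciferase luminescence (Steady-Glo, 30 min at room temperature) served as the read-out of ARE activation in AREc32 cells treated with compounds for 24 hr at 37 deg C.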
uPA surface inh – blocks generation of uPA at the cell surface | cell surface uPA generation assay, qHTS | Potency, µM (titrated, usually from 38.3 µM), usual class: inhibitors | AID 540303 | 330,000 compounds, 0.31% hits; active = well fitted inhibition curve with a large enough effect; inconclusive = small, poorly fitted or top-dose-only effect; inactive = no such curve, though single readings can be large or run the other way; tested in mouse RAW 264.7 cells; note: nearly all actives have a fitted effect of over 55% in size
IL-2 act – activates IL-2 in a cell-based reporter assay | IL-2 activation reporter assay, cell-based qHTS; stimulated with anti-CD3/CD4/CD28 beads; in transgenic mouse T cells | 360,000 compounds, 0.065% hits | activation, % (series mostly up to about 46 µM); in the data active = activation above about 50%; inconclusive = mostly about 30% to 49%
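Readout is EGFP and DsRed signal by fluorescent plate cytometry after 18 h at 37 degrees C. Transgenic mouse T cells (750/well) received compound for 60 min before bead stimulation (anti-CD3, anti-CD4, anti-CD28); memory T cells served as non-tolerant control.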
a7 integrin act – activators of alpha7 integrin expression for muscular dystrophy | Potency, µM (doses to about 38.3 µM), usual class: activators | alpha7betagal myoblasts, beta-gal FDG fluorescence, 48 h | 350,000 compounds, 0.064% hits | AID 624291; note: nearly all actives have a fitted effect of over 60% in size
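Alpha7betagal+/- myoblasts (passage 13) were plated 16-24 hr, then exposed to compounds (1:260 dilution of DMSO stock) for 48 hours at 37C. After MPER lysis, β-galactosidase reporter activity was read as FDG fluorescence (ex 480/em 540) after 30 minutes.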
ALOX12 inh – inhibitors of human 12S-lipoxygenase ALOX12; P18054; purified 12hLO, xylenol orange hydroperoxide absorbance; Potency, µM (series often up to 108 µM), actives largely listed as inhibitors; 580,000 compounds, 1.1% hits; AID 1671190
Target sequence (P18054 whole entry, looked up): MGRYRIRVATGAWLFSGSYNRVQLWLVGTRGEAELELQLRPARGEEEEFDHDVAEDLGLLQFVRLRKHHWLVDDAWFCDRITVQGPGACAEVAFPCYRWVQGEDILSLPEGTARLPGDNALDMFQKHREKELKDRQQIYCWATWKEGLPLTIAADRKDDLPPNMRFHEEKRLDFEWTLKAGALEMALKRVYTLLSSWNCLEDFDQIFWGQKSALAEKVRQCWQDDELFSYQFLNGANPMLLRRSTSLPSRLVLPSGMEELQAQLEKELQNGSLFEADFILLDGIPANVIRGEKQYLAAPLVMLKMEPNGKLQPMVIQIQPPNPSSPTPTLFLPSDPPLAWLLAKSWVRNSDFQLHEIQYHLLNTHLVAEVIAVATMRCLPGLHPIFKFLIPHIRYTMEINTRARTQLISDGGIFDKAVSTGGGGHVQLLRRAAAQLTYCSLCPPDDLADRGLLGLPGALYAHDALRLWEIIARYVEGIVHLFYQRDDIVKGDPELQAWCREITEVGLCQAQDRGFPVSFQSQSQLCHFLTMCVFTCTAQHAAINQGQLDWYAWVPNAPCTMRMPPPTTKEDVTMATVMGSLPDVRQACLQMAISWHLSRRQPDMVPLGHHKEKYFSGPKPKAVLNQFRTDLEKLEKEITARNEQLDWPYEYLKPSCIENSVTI
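Purified human 12hLO at 150 nM in 25 mM Hepes, 0.01% Triton X-100, pH 7.0, preincubated 15 min at room temperature with compound. Reaction started with 40 uM arachidonic acid, 30 min at room temperature. Hydroperoxide measured by Fe-xylenol orange, 573/405 nm absorbance ratio.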
Numbers stand for hits; i = inactive; ? = inconclusive; nt = not tested or not shown; ! = repeats disagree; [ ] = remark or other dose. This is a sample that favours compounds with a hit; in the whole collection about 1.5% have one here. Unless noted, calls come from the whole dose curve; as a rule, active = well fitted curve in the direction sought with a large enough effect; inconclusive = small, poorly fitted or top-dose-only effect, or another doubt; inactive = no such curve, though single readings can be large; an effect the other way counts as inactive or inconclusive.

SMILES	Nrf2 activator	uPA surface inh	IL-2 act	a7 integrin act	ALOX12 inh
Cc1cccc(N2Cc3c(ncnc3NCc3ccc(C(F)(F)F)cc3)CN(C)C2=O)c1	nt	nt	nt	nt	i
Cc1ccc(O)c(NC(=O)CSc2ccc(Cl)cc2)c1	i	i	i	i	i
CCOC(=O)C(=NC1CCS(=O)(=O)C1)NNc1ccc(Br)cc1 (configuration not stated)	i	i	i	i	16µM
Cc1c(NC(=O)c2cc3cc(Br)ccc3[nH]2)c(=O)n(-c2ccccc2)n1C	nt	nt	nt	nt	50µM
CCNC(=O)NC(=O)C(C)N1CCN(c2ccc(F)cc2)CC1 (configuration not stated)	nt	nt	nt	nt	i
Clc1cc(Cl)cc(Nc2ncnc(-n3cccc3)n2)c1	2µM	i	i	i	i
CC(C)CCn1c(SCC(=O)c2ccccc2)nc2c1c(=O)n(C)c(=O)n2C	nt	nt	nt	nt	18µM
Cc1cccc(NC(=O)c2ccc([N+](=O)[O-])o2)c1C	?	i	i	i	i
COc1cc(Br)cc(CN2CCN(C/C=C/c3ccccc3)CC2)c1O	i	nt	i	i[7.66 µM]	14µM
CCOC(=O)C(=NC(C)CC)NNc1cccc(C(F)(F)F)c1 (configuration not stated)	i	i	i	i	?
Oc1ccc2ccccc2c1/C=N/Nc1ccccc1	i	i	i	i	?
CCCOc1ccccc1/C=C1/C(=O)ON=C1C	i	i	i	i	40µM
CN(C)CCNC(=O)/C(=C/c1ccc(-c2ccc(Cl)cc2Cl)o1)NC(=O)c1ccccc1	i	i	i	i	44.7µM
O=C(Cc1ccc(F)cc1)N1CCCC(c2nn(-c3ccccc3)c(=O)[nH]2)C1 (configuration not stated)	nt	nt	nt	nt	i
COC[C@@H]1CN(C(=O)CCc2cccc(OC)c2)C[C@H]1c1ccncc1	nt	nt	nt	nt	i
Cc1cccc(-n2nc(-c3c(C)nc4scc(CC(=O)NCCc5ccccc5)n4c3=O)cc2C)c1	nt	nt	nt	nt	i
c1ccc(N2CCN(c3nc4ccccc4n4cnnc34)CC2)cc1	i	i	i	i	i
COc1ccc(-c2cc(C(=O)O)c3cc(C)cc(C)c3n2)c(OC)c1	nt	nt	nt	nt	i
N#C/C(=C/c1ccccc1)c1nc(-c2ccc3c(c2)-c2ccccc2C3)cs1	nt	nt	nt	nt	i
O=C(COc1ccccc1-c1ccccc1)NN=C1CCCC1	i	10µM	i	i	i
COc1ccc(OCC(=O)NC(=S)NNC(=O)COc2ccc(Br)cc2Cl)cc1	i	i	i	i	14µM
O=C(N/N=C/c1ccncc1)c1cc([N+](=O)[O-])cc([N+](=O)[O-])c1O	i	i	i	i	50µM
O=C(NNC(=S)NC(=O)c1ccccc1[N+](=O)[O-])c1ccccc1Cl	i	i	i	i	?
CC(OC(=O)C1CCN(S(=O)(=O)c2ccc(C(C)(C)C)cc2)CC1)C(=O)N1CCOCC1 (configuration not stated)	i	i	i	i	45µM!
O=C(/C=C/c1ccco1)NC(=S)Nc1cccc(-c2nc3ccccc3o2)c1	?	?	i	i	?
SMILES	Nrf2 activator	uPA surface inh	IL-2 act	a7 integrin act	ALOX12 inh
CCC(=O)NNc1ccc(Br)cc1	i	i	i	i	i
COc1ccc(C2NC(=S)NC3=C2CCc2cc(OC)ccc23)cc1 (configuration not stated)	i	nt	i	i	28µM
O=C(Cn1sc2ccccc2c1=O)Nc1ccccc1	?	nt	i	i	0.891µM
O=C(/C=C/c1cccs1)c1ccc(O)cc1	nt	nt	nt	nt	i
CCCNc1cc(N2CCC(CCC(=O)NCCN3CCCCCC3)CC2)ncn1	nt	nt	nt	nt	i
Cc1ccc(N2CCC(NC(=O)c3ccc(Br)cc3)C2=O)cc1 (configuration not stated)	nt	nt	nt	nt	i
O=C(CSc1nc2ccccc2nc1N1CCCC1)Nc1ccc(Cl)cc1	i	i	i	i	i
COc1ccccc1C(=O)CSc1nnc(Nc2cccc(C)c2C)s1	nt	nt	nt	nt	i
COc1ccccc1CCC(=O)N1CCC2(CC1)NC(=O)N(c1cccc(F)c1)N2	nt	nt	nt	nt	10µM
O=C1COc2ccc(-c3ccncc3)nc2CN1Cc1ccc(F)cc1	nt	nt	nt	nt	i
COc1ccc(OC)c(NC2c3ncccc3C(=O)N2Cc2ccco2)c1 (configuration not stated)	i	nt	i	i	?
Clc1ccccc1-c1nc(-c2ccncc2)no1	11µM	i	i	i	?
COc1cc(OC)cc(C(=O)NC(=S)Nc2ccc(Cl)c(C(=O)O)c2)c1	i	i	i	i	28.2µM
COc1cc2ccc(=O)oc2cc1O	i	i	i	i	i
Cn1ccc2cc3c(cc21)CCN3C(=O)Nc1cccnc1	i	?	i	nt	9.7µM!
CN(C)Cc1cc(CC2(NC3CCC3)COC2)no1	nt	nt	nt	nt	i
S=C(Nc1ccccn1)Nc1ccccc1Cl	?	nt	i	?	35µM
O=C1NC2c3ccccc3CC2O1 (configuration not stated)	i	i	i	i	i
COc1cc2c3nnc(-c4ccc(F)cc4)c-3cn(Cc3ccccc3)c2cc1OC	i	i	199	i	?
C=CCSc1nc(-c2cccs2)cc(C(F)(F)F)c1C#N	nt	nt	nt	nt	i
O=C(/C=C\c1ccccc1OC(=O)c1ccccc1F)c1cc2ccccc2o1	11.2µM	i	i	i	i
CC(C)NC(=S)N/N=C/c1sc(N2CCCCC2)nc1-c1cccs1	i	i	i	i	35µM
Cc1noc(C)c1S(=O)(=O)N1CCC2(C1)N=C(c1ccccn1)C(=O)N2 (configuration not stated)	nt	nt	nt	nt	i
COC(=O)C1=C(C)N(c2ccc(C)c(C)c2)/C(=C/c2ccco2)C1=O	i	i	71	i	nt
COc1ccc(-c2cc(=O)c3cc(OC)ccc3o2)cc1	i	1.41µM	i	i	i
SMILES	Nrf2 activator	uPA surface inh	IL-2 act	a7 integrin act	ALOX12 inh
COc1ccc(CN2C(=O)c3cccnc3C2Nc2cc(Cl)ccc2OC)cc1 (configuration not stated)	i	nt	i	i	13µM
Cc1cc(C)c(NC(=S)NCCCSC2CCCCC2)c(C)c1	i	i	i	i	25.1µM
Fc1cccc(Cc2c(-c3ccco3)nc3ccc(Cl)cn23)c1	?	nt	i	nt	nt
O=C(O)c1cccc(-n2cccc2/C=C2/NC(=O)N(c3ccc(Cl)cc3)C2=O)c1	i	i	i	i	7.94µM
CC(=O)Nc1ccc(/C=N/Nc2ccc(S(N)(=O)=O)cc2[N+](=O)[O-])cc1	nt	nt	nt	nt	i
CC1=C(Cc2cc3ccc(=O)oc3cc2O)CC(C)(C)CC1	nt	nt	nt	nt	6.31µM
Cn1cnnc1Sc1ccc(/C=C/C(=O)c2ccc(O)cc2)cc1[N+](=O)[O-]	?	8.91µM	i	i	i
O=C(NCc1ccco1)c1cnc2sccn2c1=O	i	i	i	i	i
COc1ccccc1C(=O)COC(=O)c1cccs1	8.91µM	i	i	i	i
COc1ccc(Cl)cc1NS(=O)(=O)c1cccc2cccnc12	13µM	i	i	i	i
CCN(CC)CCC=C(c1cccs1)c1cccs1	i	i	i	i	50.1µM
